Measured values reported in PubChem BioAssay AID1159580 (chemical genetic matrix, 2015).
Where “and” joins values, the source holds several entries; their conditions need not be identical. Equal values may be shown once. Among all 5,500 compounds or so, about 2,000 (36%) were called active. Another 18% or so got no clear call; they are omitted. Cut-off read from the data, not from the text of the source: active = normalized growth mostly below about 0.91 (no sharp cut-off); inconclusive = no clear call, values can overlap the other calls; inactive = mostly above about 0.92. This is one part of the list.

Experiment: chemical genetic growth profiling, strain panel (AID 1159580);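 note: tested at 20 µM; growth read once vehicle control cultures reached saturation at 30 °C; 1 = growth at the plate median or of vehicle wells; lower values mean less growth of the strain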
Settings: growth OD

Measured: normalized growth

CC(C(=O)O)c1cccc(Oc2ccccc2)c1 (configuration not stated)
active: S. cerevisiae deletion strains, locus YKL068W, stronger effect = lower value 0.937 | S. cerevisiae deletion strains, locus YKL085W, strain MDH1 (second series), stronger effect = lower value 0.919 | S. cerevisiae deletion strains, locus YKL085W, strain MDH1, stronger effect = lower value 0.919 | S. cerevisiae deletion strains, locus YLR113W, strain HOG1, stronger effect = lower value 0.828
inactive: S. cerevisiae deletion strains, locus YAL013W, strain DEP1, stronger effect = lower value 0.963 | S. cerevisiae deletion strains, locus YBR021W, strain FUR4, stronger effect = lower value 0.983 | S. cerevisiae deletion strains, locus YBR229C, strain ROT2, stronger effect = lower value 0.94 | S. cerevisiae deletion strains, locus YCL029C, strain bik1, stronger effect = lower value 0.98 | S. cerevisiae deletion strains, locus YDL035C, strain GPR1, stronger effect = lower value 0.983 | S. cerevisiae deletion strains, locus YDL074C, strain BRE1, stronger effect = lower value 0.997 | S. cerevisiae deletion strains, locus YDL101C, strain DUN1, stronger effect = lower value 0.96 | S. cerevisiae deletion strains, locus YDL134C, strain PPH21, stronger effect = lower value 0.976 | S. cerevisiae deletion strains, locus YDL185W, strain tfp1, stronger effect = lower value 0.948 | S. cerevisiae deletion strains, locus YDL192W, strain arf1, stronger effect = lower value 0.973 | S. cerevisiae deletion strains, locus YDR101C, strain arx1, stronger effect = lower value 0.984 | S. cerevisiae deletion strains, locus YDR150W, strain NUM1, stronger effect = lower value 0.947 | S. cerevisiae deletion strains, locus YDR162C, strain NBP2, stronger effect = lower value 0.969 | S. cerevisiae deletion strains, locus YDR318W, strain mcm21, stronger effect = lower value 0.988 | S. cerevisiae deletion strains, locus YDR388W, stronger effect = lower value 0.978 | S. cerevisiae deletion strains, locus YDR502C, strain sam2, stronger effect = lower value 0.981 | S. cerevisiae deletion strains, locus YEL061C, strain CIN8, stronger effect = lower value 0.973 | S. cerevisiae deletion strains, locus YER110C, stronger effect = lower value 0.967 | S. cerevisiae deletion strains, locus YER155C, strain BEM2, stronger effect = lower value 0.958 | S. cerevisiae deletion strains, locus YER167W, strain BCK2, stronger effect = lower value 0.988 | S. cerevisiae deletion strains, locus YGL078C, strain dbp3, stronger effect = lower value 0.959 | S. cerevisiae deletion strains, locus YGL086W, strain mad1, stronger effect = lower value 0.98 | S. cerevisiae deletion strains, locus YGL248W, strain PDE1, stronger effect = lower value 0.974 | S. cerevisiae deletion strains, locus YGR078C, strain PAC10, stronger effect = lower value 0.999 | S. cerevisiae deletion strains, locus YGR135W, strain pre9, stronger effect = lower value 0.985 | S. cerevisiae deletion strains, locus YGR229C, strain SMI1, stronger effect = lower value 0.974 | S. cerevisiae deletion strains, locus YGR252W, strain gcn5, stronger effect = lower value 0.957 | S. cerevisiae deletion strains, locus YHR030C, strain SLT2, stronger effect = lower value 0.978 and 0.9 | S. cerevisiae deletion strains, locus YHR079C, strain IRE1 (second series), stronger effect = lower value 0.972 | S. cerevisiae deletion strains, locus YHR079C, strain IRE1, stronger effect = lower value 0.892 | S. cerevisiae deletion strains, locus YHR094C, strain hxt1, stronger effect = lower value 0.965 | S. cerevisiae deletion strains, locus YHR129C, strain ARP1, stronger effect = lower value 0.983 | S. cerevisiae deletion strains, locus YHR200W, strain rpn10, stronger effect = lower value 0.98 | S. cerevisiae deletion strains, locus YIL066C, strain RNR3, stronger effect = lower value 0.964 | S. cerevisiae deletion strains, locus YIL073C, strain SPO22, stronger effect = lower value 0.965 | S. cerevisiae deletion strains, locus YIL125W, strain kgd1, stronger effect = lower value 0.944 | S. cerevisiae deletion strains, locus YIR030C, strain dcg1, stronger effect = lower value 0.962 | S. cerevisiae deletion strains, locus YJL095W, strain BCK1, stronger effect = lower value 1.05 and 0.905 | S. cerevisiae deletion strains, locus YJL134W, strain LCB3, stronger effect = lower value 0.962 | S. cerevisiae deletion strains, locus YJL168C, strain set2, stronger effect = lower value 0.967 | S. cerevisiae deletion strains, locus YJL187C, strain SWE1 (second series), stronger effect = lower value 0.983 | S. cerevisiae deletion strains, locus YJR043C, strain POL32, stronger effect = lower value 1 | S. cerevisiae deletion strains, locus YJR066W, strain TOR1, stronger effect = lower value 0.856 | S. cerevisiae deletion strains, locus YJR075W, strain HOC1, stronger effect = lower value 0.998 | S. cerevisiae deletion strains, locus YKL009W, strain mrt4, stronger effect = lower value 0.879 | S. cerevisiae deletion strains, locus YKL190W, strain CNB1, stronger effect = lower value 0.979 | S. cerevisiae deletion strains, locus YKR001C, strain vps1, stronger effect = lower value 0.947 | S. cerevisiae deletion strains, locus YLR039C, strain RIC1, stronger effect = lower value 0.842 | S. cerevisiae deletion strains, locus YLR058C, strain SHM2, stronger effect = lower value 0.957 | S. cerevisiae deletion strains, locus YLR102C, strain apc9, stronger effect = lower value 0.97 | S. cerevisiae deletion strains, locus YLR262C, strain YPT6, stronger effect = lower value 0.859 | S. cerevisiae deletion strains, locus YLR268W, strain sec22, stronger effect = lower value 1.04 | S. cerevisiae deletion strains, locus YLR330W, strain CHS5, stronger effect = lower value 0.956 | S. cerevisiae deletion strains, locus YLR342W, strain FKS1 (second series), stronger effect = lower value 0.999 | S. cerevisiae deletion strains, locus YLR371W, strain rom2, stronger effect = lower value 0.962 | S. cerevisiae deletion strains, locus YLR418C, strain cdc73, stronger effect = lower value 0.99 | S. cerevisiae deletion strains, locus YML016C, strain PPZ1, stronger effect = lower value 0.97 | S. cerevisiae deletion strains, locus YML032C, strain rad52, stronger effect = lower value 0.987 | S. cerevisiae deletion strains, locus YML124C, strain tub3, stronger effect = lower value 0.968 | S. cerevisiae deletion strains, locus YMR078C, strain ctf18, stronger effect = lower value 0.953 | S. cerevisiae deletion strains, locus YMR223W, strain ubp8, stronger effect = lower value 0.968 | S. cerevisiae deletion strains, locus YMR263W, strain SAP30, stronger effect = lower value 0.982 | S. cerevisiae deletion strains, locus YMR307W, strain GAS1, stronger effect = lower value 0.953 | S. cerevisiae deletion strains, locus YNL067W, strain RPL9B, stronger effect = lower value 1 | S. cerevisiae deletion strains, locus YNL128W, strain TEP1, stronger effect = lower value 0.966 | S. cerevisiae deletion strains, locus YNL153C, strain GIM3, stronger effect = lower value 0.997 | S. cerevisiae deletion strains, locus YNL183C, strain NPR1, stronger effect = lower value 0.864 | S. cerevisiae deletion strains, locus YNL233W, strain BNI4, stronger effect = lower value 1 | S. cerevisiae deletion strains, locus YNL250W, strain rad50, stronger effect = lower value 0.941 | S. cerevisiae deletion strains, locus YNL271C, strain bni1, stronger effect = lower value 0.951 | S. cerevisiae deletion strains, locus YNL298W, strain CLA4, stronger effect = lower value 0.929 | S. cerevisiae deletion strains, locus YNL307C, strain MCK1, stronger effect = lower value 0.979 | S. cerevisiae deletion strains, locus YNL322C, strain KRE1, stronger effect = lower value 0.969 | S. cerevisiae deletion strains, locus YNR052C, strain pop2, stronger effect = lower value 0.98 | S. cerevisiae deletion strains, locus YOL006C, strain TOP1, stronger effect = lower value 1 | S. cerevisiae deletion strains, locus YOL012C, strain htz1 1.04 | S. cerevisiae deletion strains, locus YOL147C, strain pex11, stronger effect = lower value 0.975 | S. cerevisiae deletion strains, locus YOR061W, strain CKA2, stronger effect = lower value 0.964 | S. cerevisiae deletion strains, locus YOR069W, strain VPS5, stronger effect = lower value 0.966 | S. cerevisiae deletion strains, locus YOR136W, strain idh2, stronger effect = lower value 0.977 | S. cerevisiae deletion strains, locus YOR144C, strain elg1, stronger effect = lower value 0.972 | S. cerevisiae deletion strains, locus YOR184W, strain ser1, stronger effect = lower value 0.98 | S. cerevisiae deletion strains, locus YOR231W, strain MKK1, stronger effect = lower value 0.894 | S. cerevisiae deletion strains, locus YOR316C, strain cot1, stronger effect = lower value 0.962 | S. cerevisiae deletion strains, locus YPL055C, strain LGE1, stronger effect = lower value 0.964 | S. cerevisiae deletion strains, locus YPL241C, strain CIN2, stronger effect = lower value 0.976 | S. cerevisiae deletion strains, locus YPL256C, strain CLN2, stronger effect = lower value 0.851 | S. cerevisiae deletion strains, locus YPR119W, strain clb2, stronger effect = lower value 0.958 | S. cerevisiae deletion strains, locus YPR141C, strain kar3, stronger effect = lower value 0.921 | S. cerevisiae deletion strains, locus YPR163C, strain tif3, stronger effect = lower value 0.986 | S. cerevisiae deletion strains, locus YPR167C, strain met16, stronger effect = lower value 0.975 | S. cerevisiae deletion strains, strain wtn01, stronger effect = lower value 0.983 | S. cerevisiae strains, strain wild type, stronger effect = lower value 0.973
